Hits are enriched below; roughly 12% of the tested compounds scored in any of these assays.
BAZ2B block: blocks human BAZ2B; 360,000 tested, 4.4% active; AlphaScreen BAZ2B-H3K14Ac peptide displacement; Potency, µM (series often up to 114 µM), actives largely listed as inhibitors; AID 504333; also: nearly all actives have a fitted effect of over 60% in size
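Complex of BAZ2B and biotin-H3K14Ac (50 nM apiece) forms over 30 min at RT, then faces library compounds up to 110 uM for another 30 min; AlphaScreen beads added, 20 min dark incubation, luminescence read.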
JMJD2A Tudor: JMJD2A Tudor domain (human) inhibition | 390,000 tested, 4.4% active | AlphaScreen JMJD2A-Tudor / H3K4me3 peptide binding | AID 504339 | Potency, µM (doses to about 114 µM), most hits filed as inhibitors; also: nearly all actives have a fitted effect of over 50% in size
Target sequence (O75164 whole entry, looked up, the tested form may be a part): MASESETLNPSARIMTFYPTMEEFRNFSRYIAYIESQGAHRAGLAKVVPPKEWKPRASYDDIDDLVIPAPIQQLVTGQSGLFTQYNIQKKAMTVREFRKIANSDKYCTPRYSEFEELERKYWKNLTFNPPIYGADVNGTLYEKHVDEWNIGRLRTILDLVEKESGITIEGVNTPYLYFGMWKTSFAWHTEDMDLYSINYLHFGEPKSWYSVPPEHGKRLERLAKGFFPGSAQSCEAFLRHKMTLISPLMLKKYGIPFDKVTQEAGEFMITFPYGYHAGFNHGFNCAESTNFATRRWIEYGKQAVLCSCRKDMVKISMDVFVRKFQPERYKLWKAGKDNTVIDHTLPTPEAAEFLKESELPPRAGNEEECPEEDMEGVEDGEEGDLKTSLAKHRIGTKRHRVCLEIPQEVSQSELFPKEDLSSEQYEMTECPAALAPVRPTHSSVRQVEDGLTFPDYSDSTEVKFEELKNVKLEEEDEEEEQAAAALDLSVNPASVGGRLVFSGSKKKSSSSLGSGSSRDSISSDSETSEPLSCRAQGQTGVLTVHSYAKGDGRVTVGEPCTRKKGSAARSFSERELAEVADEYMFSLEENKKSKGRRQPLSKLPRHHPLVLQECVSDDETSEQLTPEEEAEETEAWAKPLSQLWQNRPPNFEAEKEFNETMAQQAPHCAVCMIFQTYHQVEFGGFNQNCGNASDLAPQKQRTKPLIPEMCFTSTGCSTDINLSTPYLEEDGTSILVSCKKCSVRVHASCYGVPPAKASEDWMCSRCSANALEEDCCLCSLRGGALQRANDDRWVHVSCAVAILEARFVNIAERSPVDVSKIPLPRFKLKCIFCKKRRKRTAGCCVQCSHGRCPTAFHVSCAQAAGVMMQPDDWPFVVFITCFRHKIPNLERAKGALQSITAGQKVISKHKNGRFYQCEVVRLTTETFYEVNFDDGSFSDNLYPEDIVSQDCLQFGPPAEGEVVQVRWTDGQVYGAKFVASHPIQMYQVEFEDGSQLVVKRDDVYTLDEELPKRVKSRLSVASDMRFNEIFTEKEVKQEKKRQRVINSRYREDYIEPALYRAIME
PLK1 PBD inh: PLK1 (human) polo-box domain binding inhibition; AID 720504; 360,000 tested, 2.8% active; P53350; Potency, µM, actives largely listed as inhibitors; Plk1 PBD binding of FITC phosphopeptide, fluorescence polarization; also: series mostly up to about 57 µM; nearly all actives have a fitted effect of over 65% in size
PI5P4K alpha inh: blocks human PI5P4K alpha kinase activity. P48426. PI5P4Kalpha enzyme, ADP-Glo luminescence, 60 min; active compounds read low. max response, %. 330,000 tested, 1.2% active. AID 652105; active = max response of -50% or lower; inconclusive = between -30% and -50%; inactive = -30% or higher; also: value at the top dose of about 77 µM
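ADP-Glo luminescence end-point after a 60 min room-temperature kinase reaction. PI5P4Kalpha and substrate in HEPES pH 7.4 buffer with EGTA, 0.1% CHAPS and 5% DMSO; ATP at 5 microM final.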
G9a block: inhibitors of human histone lysine methyltransferase G9a; 350,000 tested, 8.8% active; AID 504332; Q96KQ7; G9a H3K9 monomethylation, AlphaScreen, 2 h; Potency, µM (series often up to 102 µM), usual class: inhibitors; also: nearly all actives have a fitted effect of over 75% in size
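G9a (20 nM) preincubated 15 min RT with compounds, then 500 nM biotinylated H3K9 peptide and 20 uM SAM added; 2 h RT reaction. Monomethyl-H3K9 product detected by AlphaScreen with anti-H3K9me1 antibody, streptavidin donor and anti-rabbit IgG acceptor beads.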
HP1b binding inh: HP1-beta chromodomain-methylated histone interaction inhibition; AID 540317; AlphaScreen HP1-beta / biotin-H3K9me3 peptide binding; 390,000 tested, 0.56% active; Potency, µM (highest dose often 114 µM), most hits filed as inhibitors; also: nearly all actives have a fitted effect of over 70% in size
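AlphaScreen: HP1-beta (50 nM) preformed 30 min with biotin-H3(1-18)K9me3 peptide (50 nM) in PBS pH 7.4, 0.01% Tween-20. Compound added for 30 min at RT, then streptavidin donor/nickel chelate acceptor beads (10 ug/mL) for 30 min.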
A number is an active result; - = inactive; ? = inconclusive; . = not tested or not shown; [ ] = remark or other dose. Unless noted, calls follow the shape of the dose curve; as a rule, active = well fitted curve in the direction sought with a large enough effect; inconclusive = small, poorly fitted or top-dose-only effect, or another doubt; inactive = no such curve, though single readings can be large; an effect the other way counts as inactive or inconclusive.

SMILES | BAZ2B block | JMJD2A Tudor | PLK1 PBD inh | PI5P4K alpha inh | G9a block | HP1b binding inh
CCOc1ccc(NC(=O)C2CCN(C(=O)N3CC(C)Oc4ccc(Cl)cc43)CC2)cc1 (stereo not drawn) | 79µM | ? | . | . | ? | -
COc1cc(NC(=O)c2sc3ncn(CC(=O)N4CCCCC4C)c(=O)c3c2C)cc(OC)c1OC (stereo not drawn) | . | . | - | - | . | .
NS(=O)(=O)c1ccc(CCNC(=O)c2ccc[nH]c2=S)cc1 | - | 2.2µM | - | ? | 1.4µM | ?
CCCN(C/C=C/I)C1CCc2cccc(O)c2C1 (stereo not drawn) | . | . | . | . | - | .
CCc1ccc(-n2nc3cc(C)c(NC(=O)c4ccccc4C)cc3n2)cc1 | ? | 89µM | . | . | 7.9µM | -
O=C(c1cc(-c2ccccc2Cl)nc2ccccc12)N1CCN(c2ccccc2O)CC1 | - | - | - | - | 56µM | -
COc1cccc(OC)c1OCC(O)CN1CCN(c2ccccc2)CC1 (stereo not drawn) | - | - | - | - | ? | -
O=C(O)/C(=C/c1ccc(Cl)c([N+](=O)[O-])c1)c1ccc(S(=O)(=O)N2CCCCC2)s1 | . | - | ? | - | . | -
N#Cc1ccccc1Cn1cc(/C=C/[N+](=O)[O-])c2ccccc21 | ? | - | ? | - | 50µM | -
CC1=CC2=NC(=O)CC(C)(C(=O)N(CC(=O)NC3CCCC3)c3ccccc3F)N2C=C1 (stereo not drawn) | - | - | - | - | - | -
COc1cccc(NC(=O)c2ccccc2-c2ccccc2C(=O)O)c1 | - | - | - | - | -[0.501 µM] | -
Cc1c(Cl)c([N+](=O)[O-])nn1CC(=O)N1CCN(C23CC4CC(CC(C4)C2)C3)CC1 | - | - | - | - | 45µM | -
CCCC(=O)Nc1ccc2c(c1)nc1n2CCN(CCOC)C1 | - | - | - | - | 25.1µM | -
O=C(NCC1CCCO1)c1cc(-c2ccco2)nc2ccccc12 (stereo not drawn) | 50µM | -[11.4 µM] | ? | ? | 45µM | ?
C#CCOCCOCCOCCNc1nc(N2CCN(C(=O)[C@H]([C@@H](C)CC)n3cc([C@@H](N)Cc4ccc(O)cc4)nn3)CC2)nc(N2CCN(C(=O)[C@H](Cc3cc4ccccc4[nH]3)n3cc([C@@H](N)CC(C)C)nn3)CC2)n1 | 56.2µM | 39.8µM | - | ? | -[2.33 µM] | -
CCN(CC)C(=O)CSc1nc(N)c(C(=O)Nc2ccc(OC)cc2)s1 | - | - | - | - | - | -
Cc1nn(CC(O)CN2c3ccccc3Sc3ccccc32)c(C)c1Br (stereo not drawn) | ? | ? | 3.8µM | - | ? | ?
CNC(=O)CSc1nnc(NC(=O)Nc2ccccc2)s1 | - | - | . | . | 16µM | -
O=C(/C=C/c1ccc(F)cc1)NC(=S)NNC(=O)[C@H]1C[C@@H]1c1ccccc1 | - | - | - | - | 35.5µM | -
Nn1cc(-c2ccccc2)nc1SCC(=O)Nc1ccc2c(c1)OCO2 | - | ? | - | - | 71µM | -
Cn1c(=O)c(-c2cc(=O)[nH][nH]2)c(O)c2ccccc21 | 56µM | 35µM | ? | ? | - | -
CCN1CCc2c(sc(NC(=O)Cc3ccccc3)c2C(N)=O)C1 | - | - | - | - | . | -
CCc1c(C)sc(NC(=O)/C=C/C(=O)O)c1C(N)=O | - | - | - | - | 35µM | -
CCN(CC)c1ccc(NC(=O)CN(C)Cc2cccs2)cc1 | 31.6µM | 39.8µM | - | - | 8.91µM | 44.7µM
CC(=O)N(c1ccccc1)c1ccccc1[N+](=O)[O-] | . | . | - | - | . | .
SMILES | BAZ2B block | JMJD2A Tudor | PLK1 PBD inh | PI5P4K alpha inh | G9a block | HP1b binding inh
O=C(O)c1ncn(Cc2ccc(Br)cc2)c1C(=O)O | 32µM | - | - | - | 4µM | -
CC(C)c1nnc(NC(=O)COc2ccc3c(c2)OCO3)s1 | - | - | - | - | - | -
CC(C)C(=O)Nc1ccc(Oc2ccc3c(c2)C(=O)NC3=O)cc1 | - | - | - | - | - | -
Cc1ccc(S(=O)(=O)NC(=O)NCC2CCN(S(=O)(=O)c3ccccc3)CC2)cc1 | - | - | - | - | - | -
CN1CCN2c3ccccc3CC(C#N)(C#N)C2C1 (stereo not drawn) | . | . | - | - | . | .
CC(NC(=O)COC(=O)c1ccccc1F)C1CC2CCC1C2 (stereo not drawn) | . | - | - | - | . | -
CCOc1ccc(C(=O)Nc2ccc(N3CCN(C(C)=O)CC3)cc2)cc1[N+](=O)[O-] | ? | - | - | - | ? | -
CCCn1nc([N+](=O)[O-])c(C(C#N)c2nc3ccccc3o2)c(Cl)c1=O (stereo not drawn) | 20µM | 56µM | 30µM | ? | 10µM | ?
O=C(N/N=C/C1=C(N2CCOCC2)C(=C\c2ccccc2)/CC1)Nc1ccccc1 | - | - | - | - | - | -
CC(c1ccccc1)N1CCn2c(nc3cc(NC(=O)c4cccs4)ccc32)C1 (stereo not drawn) | - | - | - | . | ? | -
COc1ccc(S(=O)(=O)NCC(c2cccnc2)N2CCN(c3ccccc3)CC2)cc1C (stereo not drawn) | ? | ? | - | - | 50µM | -
O=C(CC1C(=O)NCCN1CC1CCCCC1)NCc1ccccc1Cl (stereo not drawn) | - | - | - | - | -[12.7 µM] | -
CCOC(=O)c1nnc2c(Br)c(-c3ccccc3)nn2c1C | - | ? | 30µM | - | - | ?
CCCCOc1ccc(-c2csc(N)n2)cc1[N+](=O)[O-] | ? | - | - | - | 8.91µM | -
C=CCn1c(SCC(N)=O)nc2sc3c(c2c1=O)CCC3 | - | - | - | - | . | -
O=C(N/N=C/c1cccc(OCc2ccccc2)c1)c1cccs1 | - | - | - | - | - | -
CCSC1=C(C#N)C(c2ccccc2Cl)C(C(=O)c2cccs2)C(O)(C(F)(F)F)N1 (stereo not drawn) | - | - | - | - | 10µM | -
Cc1ccc(NC(=O)c2ccc(F)cc2F)cc1 | . | - | - | - | . | -
O=C(O)CNC(=O)c1ccc(Oc2c(F)c(F)c(Oc3ccc(C(=O)NCC(=O)O)cc3)c(F)c2F)cc1 | - | - | - | - | - | -
O=C(Nc1cc(C(F)(F)F)ccc1N1CCOCC1)c1ccccc1 | - | - | - | . | -[12.7 µM] | -
COc1cccc(/C=N/NC(=O)C(=O)NCc2cccnc2)c1O | 20µM | ? | - | - | - | -
Cc1ccccc1C(=O)N1CCC(C(=O)NC(C)c2ccc(-n3ccnc3)cc2)CC1 (stereo not drawn) | - | - | - | - | - | -
O=C(c1ccc(S(=O)(=O)Cc2ccccc2F)c([N+](=O)[O-])c1)N1CCCCCC1 | - | - | - | - | ? | -
C=CCOc1ccccc1CN1CCCN(C)CC1 | 70.8µM | 10µM | - | - | 8.91µM | ?
Cc1ccc(Cl)cc1N1CCN(S(=O)(=O)c2cn(C)cn2)CC1 | - | - | - | - | - | -
CC1S/C(=N/N=C2CCC(C(C)(C)C)CC2)NC1=O (stereo not drawn) | 56µM | - | - | - | - | -
O=C(/C=C/c1ccc(Br)cc1)Nc1ccc(S(=O)(=O)Nc2ncccn2)cc1 | 89µM | - | - | - | . | -
CCc1ccccc1NC(=O)CC(c1ccc(F)cc1)N1Cc2ccccc2C1=O (stereo not drawn) | - | - | . | . | - | -
NC(=O)c1c(NC(=O)Cc2cccs2)sc2c1CCC2 | - | - | - | - | -[12.7 µM] | -

Screening data (PubChem BioAssay)
